# Screening results deposited in PubChem BioAssay by National Center for Advancing Translational Sciences (NCATS).
# Chronic BCR inh = chronic active BCR signaling inhibition; ABC-DLBCL IkBa-CBG/CBR reporter, luminescence ratio, 4 h; Potency, µM (top dose mostly 46.1 µM), without a hit: at the highest dose activity change, negative = inhibition, most hits filed as inhibitors; 340,000 compounds, 0.05% hits; active = well fitted inhibition curve with a large enough effect in the signal ratio, with a control signal flat, not every such curve was filed as active; inconclusive = small, poorly fitted or top-dose-only effect, or effect the other way, or a change in a side signal; the % refers to the signal ratio;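 also: potency is read from the fitted curve at half-maximal effect; plate controls were basal doxycycline-induced cells for no effect and cells given 10 µM MG132 for full effect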
#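 Doxycycline induced both beetle luciferases in TMD8 lymphoma cells; IKK-driven degradation limits the IkappaBalpha-fused green signal, while red luminescence normalises for cell number and nonspecific effects. Compounds tested up to 46 uM, 4 hrs.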
# SW480 rereplic = inducers of DNA re-replication in SW480 colon cancer cells. Potency, µM (series often up to 46.1 µM), without a hit: at the top dose re-replication activation, hits mostly activators. SW480 DNA re-replication, Hoechst DNA content imaging, 48 h. 340,000 compounds, 1.8% hits; also: potency is read from the fitted curve at half-maximal effect; % of control where 0% means no effect; nearly all actives have a fitted effect of over 55% in size
#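 First, 250 cells per well were seeded. Next, compound or vehicle (23 nL) was pinned in, plates sat 48 hr at 37 C. Finally Hoechst was added for 40 min before fluorescence scanning.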
# MCF10A rerep = DNA re-replication induction in MCF 10a cells | MCF 10A DNA re-replication, Hoechst nuclear intensity, 48 h | Potency, µM (highest dose often 46.1 µM), inactives show at the highest dose activity, positive = re-replication, actives largely listed as activators | 350,000 compounds, 2.9% hits; also: potency is read from the fitted curve at half-maximal effect; % of control where 0% means no effect; nearly all actives have a fitted effect of over 50% in size
# DT40 TDP1 no CPT = qHTS for Inhibitors of human tyrosyl-DNA phosphodiesterase 1 (TDP1): qHTS in cells in absence of CPT | DT40 Tdp1-/- hTDP1 cells, no CPT, ATP luminescence, 48 h | Potency, µM (highest dose often 46.2 µM), for inactives: at the top dose activity change, negative = growth inhibition, actives largely listed as inhibitors | 420,000 compounds, 15% hits; also: potency is read from the fitted curve at half-maximal effect; % is scaled to controls: 0 for no effect and ±100 for the full control effect; nearly all actives have a fitted effect of over 55% in size
#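 A cellular qHTS used chicken DT40 cells lacking endogenous Tdp1 but carrying stably transfected human TDP1. Compounds were applied without camptothecin, and cell growth kinetics were judged by ATP-dependent luminescence after ≥48 hr.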
# IL1B secr inh = inhibitors of inflammasome signaling (IL-1 beta secretion); THP-1 LPS/ATP IL-1B secretion, AlphaLISA, 16 h; active compounds read low; activity change, % at 57.5 µM; 360,000 compounds, 4.7% hits; in the data active = activity change below about -50%; inconclusive = mostly about -30% to -49%; also: % is scaled to controls: 0 for no effect and ±100 for the full control effect
#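 THP-1 cells pretreated 1 hr with compounds (up to 57.5 uM final), then stimulated with LPS (250 ng/mL final) plus ATP (1.25 mM final); secreted IL-1B measured by AlphaLISA after 16 hr, decreased signal indicating inhibition.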
# TDP1 cell CPT = growth inhibition of DT40 Tdp1-/-;hTDP1 cells with camptothecin (screen for TDP1 inhibitors); 420,000 compounds, 12% hits; chicken DT40 Tdp1-/-;hTDP1 cells + 20 nM CPT, ATP luminescence, 48 h; Potency, µM (series often up to 46.2 µM), without a hit: at the top dose activity change, negative = growth inhibition, most hits filed as inhibitors; AID 686979; also: potency is read from the fitted curve at half-maximal effect; % is scaled to controls: 0 for no effect and ±100 for the full control effect; nearly all actives have a fitted effect of over 55% in size
#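 Chicken DT40 Tdp1-/- cells stably complemented with human TDP1 were seeded at 400 cells/well in medium containing 20 nM camptothecin, exposed to pin-transferred compounds, and grown at 37 °C for at least 48 hr. Viability was read as ATP luminescence.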
# * = called active by the depositor; ? = inconclusive; . = no result shown. Most compounds without a hit are left out; they make up all but 19% or so of the library. Unless noted, calls follow the shape of the dose curve; as a rule, active = well fitted curve in the direction sought with a large enough effect; inconclusive = small, poorly fitted or top-dose-only effect, or another doubt; inactive = no such curve, though single readings can be large; an effect the other way counts as inactive or inconclusive.
SMILES,Chronic BCR inh,SW480 rereplic,MCF10A rerep,DT40 TDP1 no CPT,IL1B secr inh,TDP1 cell CPT
CCC(O)C1CCN(C(=O)c2ccc(OC3CCN(Cc4ccccn4)CC3)cc2)CC1 (centres undefined),0%,5%,1%,20%,12,-11%
COc1cc(OC)c(C(=O)OCC(=O)Nc2ccc(S(=O)(=O)N3CCOCC3)cc2)cc1OC,-4%,-1%,-1%,?,-1,-1%
CCC(CO)Nc1ccn2nc(-c3cc(OC)c(OC)c(OC)c3)cc2n1 (centres undefined),.,.,.,15µM*,?,?
S=C1NC2CCCCC2N1 (centres undefined),0%,-3%,1%,-2%,8,4%
CCOc1ccc2[nH]c(=O)c(CN(Cc3cccs3)Cc3nnnn3C(C)(C)CC)cc2c1,-1%,18%,-2%,16µM*,?,16µM*
O=C(Nc1ccc2c(c1)OCO2)C1Cc2c(-c3ccccc3Oc3ccccc3)ccnc2O1 (centres undefined),.,.,.,?,-22,?
Cc1ccc(S(=O)(=O)/N=C(\N)Nc2nc(C)c3ccc(C)cc3n2)cc1,1%,10%,-5%,?,-21,21µM*
COc1cc(-c2nnc(SCC(=O)Oc3ccccc3)o2)cc(OC)c1OC,.,.,.,5%,.,-2%
CCc1nc2cccnc2n1-c1ccc(CC(=O)NCCOC)cc1,?,-6%,-21%,-6%,3,-3%
O=C(CCCn1c(=O)oc2ccccc21)Nc1ccccc1,-9%,-10%,-1%,?,-19,-23%
CCS(=O)(=O)N1CC(=O)N(c2ccc(C)c(C)c2)C(C)(C(=O)NC2CCCCCC2)C1 (centres undefined),.,.,.,-29%,.,?
COc1ccccc1N=Nc1ccc(O)c2ncccc12,-8%,10%,18%,2.9µM*,20,2.9µM*
CCc1nc2c(OCc3cccc(Cl)c3)cccn2c1N(C)C(C)=O,.,.,.,?,-19,?
CCCN(C(=O)CCc1nc(-c2ccccc2F)no1)c1ccc(CC)cc1,.,.,.,?,.,-99%
CC(=O)Nc1ccc(NC(=O)COc2cc(O)c3c(c2)OC(C)(C)CC3=O)cc1,-23%,-11%,6%,?,-11,?
CC(C)(C)NC(=O)C(c1ccc(-c2ccccc2)cc1)n1c(=O)c(-c2cc3ccccc3[nH]2)nc2ccccc21 (centres undefined),.,.,.,15µM*,91,?
CN(C)c1nc(SCC(=O)Nc2ccc(Cl)c(Cl)c2)nc(N2CCOCC2)n1,-5%,18%,3%,23µM*,-9,-75%
COc1ccc(CC2=CC(=O)c3ccccc3C2=O)cc1,?,0%,?,2.1µM*,-98*,1.8µM*
O=C(Cc1ccc(F)cc1)Nc1nnc2n1CCS2,.,.,.,-5%,.,-4%
Cn1cnc2c(=O)oc3ccc(S(=O)(=O)Nc4ccc(F)cc4)cc3c21,.,.,.,-10%,.,-7%
Nc1c(C(=O)OCC2CCCO2)c2nc3ccccc3nc2n1C1CCCC1 (centres undefined),?,27%,?,12µM*,2,?
O=C1c2ccccc2C(=O)c2c(/C=C/N3CCCCC3)ccnc21,.,21µM*,?,10µM*,-107*,6.5µM*
COc1ccc(N2CCN(S(=O)(=O)CCNC(=O)C3CCCCC3)CC2)cc1,-2%,-13%,0%,-1%,9,?
Nc1ccc(S(=O)(=O)Nc2nc3ccccc3o2)cc1,7%,-5%,-6%,-4%,30,8%
COc1cccc(NC(=O)COC(=O)C2CC3CCCC(C2)C3=O)c1 (centres undefined),3%,-10%,-6%,-22%,-9,-12%
SMILES,Chronic BCR inh,SW480 rereplic,MCF10A rerep,DT40 TDP1 no CPT,IL1B secr inh,TDP1 cell CPT
O=[N+]([O-])c1ccc(Cl)c(/C=N/n2c(COc3ccccc3)n[nH]c2=S)c1,-11%,?,?,21µM*,-8,18µM*
CC1(c2ccc3ccccc3c2)NC(=O)N(CC(=O)N2CCCC(C(F)(F)F)C2)C1=O (centres undefined),2%,0%,28%,-7%,2,-28%
Cc1nn(C)cc1CN1CCCC(C(=O)c2ccc(-c3ccccc3)cc2)C1 (centres undefined),?,5%,3%,21µM*,-91*,?
N#Cc1ccccc1NC(=O)COc1ccccc1C(=O)Nc1ccccc1,?,?,10%,?,0,16µM*
Cc1ccc(Cn2c(C)c(C(=O)NCc3cccs3)sc2=O)cc1,.,.,.,-30%,?,?
Cc1cc2nc(-c3ccco3)c(Cc3ccccc3C(F)(F)F)n2c(C)c1Br,.,.,.,?,0,?
Cc1ccccc1Cn1c(CN2CCc3ccccc3C2)nc2c1c(=O)n(C)c(=O)n2C,-11%,2%,15%,21µM*,-59*,?
O=C(CSc1nnc(-c2ccc(Br)cc2)n1-c1ccccc1)c1ccccc1,17%,.,.,4.1µM*,.,7.3µM*
COc1ccc(NC(=O)C2C3C=CC4(O3)C2C(=O)N(CCN2CCCCC2)C4C(=O)NC2CCCC(C)C2C)cc1 (centres undefined),16%,26µM*,?,-22%,?,-2%
CN1CCN(c2ccc(-c3cccc(NC(=O)COc4ccc(Cl)cc4)c3)nn2)CC1,?,-5%,?,?,-70*,?
COc1ccc2c(CNCc3cccs3)c(C(=O)O)n(Cc3ccccc3C)c2c1,.,.,.,2.9µM*,.,?
COc1ccc(-n2c(COc3ccc(Cl)cc3)nnc2SCc2ccc(C#N)cc2)cc1,?,2%,15%,23µM*,-12,?
O=[N+]([O-])c1ccc(S(=O)(=O)c2ccccc2)nc1,?,-13%,?,0.92µM*,0,0.52µM*
CCN(CC)CCNCC(=O)N1c2ccccc2CCc2ccc(NC(=O)OC)cc21,3%,-2%,-2%,-7%,-10,-10%
N#C/C(=N\Nc1ccccc1)C(N)=S,?,-1%,-31%,?,.,-25%
O=C(Cn1cncn1)NCc1cc(F)ccc1F,-19%,13%,-7%,17%,-1,-11%
O=C(Nc1ccc(Oc2cccnc2)cc1)C1CCN(Cc2ccccc2F)CC1,-2%,-1%,3%,?,-10,?
CCOc1ccccc1NC(=O)CN1C(=O)COc2ccc(S(=O)(=O)NC3CCCC3)cc21,.,.,.,?,.,26µM*
CCn1c(/C(C#N)=N/O)nc2ccccc21,0%,-2%,6%,3%,24,6%
